Sampled rows, rich in hits. Any-hit rate of the full collection: about 1.3%.
TRPML1 ag: qHTS for Agonists of the Human Mucolipin Transient Receptor Potential 1 (TRPML1); TRPML1-expressing cells, Ca2+ dye fluorescence, FDSS; activation, % (test concentration not listed); actives 0.12% (n = 410,000); further: 0% is about no effect
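Tetracycline-induced TRPML1-DL cells are seeded and incubated overnight before loading with a no-wash Ca2+ dye and quencher. Agonist activity is taken from the 110 s fluorescence read following compound pin-transfer on an FDSS, before EC80 54-4 challenge.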
BRCA1 expr up: qHTS Assay to Identify Small Molecule Activators of BRCA1 Expression. MCF7-BRCA1-FFLuc reporter, luminescence, 48 h; response scale: scaled: vehicle 0%, 10 µM genistein 100%. Potency, µM (titrated, usually from 46.1 µM), for inactives: top-dose activation, actives largely listed as activators. actives 1.1% (n = 380,000). AID 624202, 2012; active means well fitted activation curve with a large enough effect; inconclusive means small, poorly fitted or top-dose-only effect; inactive means no such curve, though single readings can be large or run the other way; further: potency means the concentration at half of the fitted maximal effect; nearly all actives have a fitted effect of over 80% in size
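Using MCF7 cells harboring a BRCA1 firefly luciferase reporter, plated 2 h before compound pinning, the screen measured luminescence after 48 h incubation. Responses were normalized to DMSO and 10 microM genistein, then fitted for concentration-effect.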
TSG101-PTAP inh: qHTS Assay for Iinhibitors of HIV-1 Budding by Blocking the Interaction of PTAP/TSG101. Potency, µM (doses to about 115 µM), inactives show at the highest dose activity change, negative = inhibition, hits mostly inhibitors. AID 493005, 2010. 340,000 tested, under 10 active. Fluorescence polarization, FITC-PTAP peptide / Tsg101 binding. Tumor susceptibility gene 101 protein (Homo sapiens), Q99816; active means well fitted inhibition curve with a large enough effect in the main read-out, with a control signal flat, not every such curve was filed as active; inconclusive means small, poorly fitted or top-dose-only effect, or effect the other way, or a change in a side signal; inactive means no such curve, though single readings can be large or run the other way; further: potency means the concentration at half of the fitted maximal effect; % of control where 0% means no effect
Target sequence (Q99816 whole entry, looked up): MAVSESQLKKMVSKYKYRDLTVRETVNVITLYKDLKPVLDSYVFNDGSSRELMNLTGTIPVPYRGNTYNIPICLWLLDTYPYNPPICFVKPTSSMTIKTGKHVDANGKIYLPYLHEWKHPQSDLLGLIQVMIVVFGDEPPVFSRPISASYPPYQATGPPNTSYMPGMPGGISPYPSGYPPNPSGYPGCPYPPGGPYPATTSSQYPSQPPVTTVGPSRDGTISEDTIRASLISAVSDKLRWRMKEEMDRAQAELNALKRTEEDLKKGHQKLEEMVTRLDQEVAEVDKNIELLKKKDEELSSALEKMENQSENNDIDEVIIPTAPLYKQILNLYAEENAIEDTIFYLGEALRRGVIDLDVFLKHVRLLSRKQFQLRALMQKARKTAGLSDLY
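Fluorescence anisotropy tracks displacement of a FITC-tagged PTAP peptide (50 nM) from the Tsg101 binding domain (10 uM), following a 20 min room-temperature incubation at pH 7.5.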
TRPML1 inh: qHTS for Inhibitors of the Human Mucolipin Transient Receptor Potential 1 (TRPML1); actives 0.02% (n = 390,000); activity change, negative = inhibition, % (test concentration not listed); AID 624415, 2012; TRPML1-inducible cells, Ca2+ dye fluorescence, FDSS; stronger effect = lower value; inhibition of EC80 agonist-evoked calcium signal; in the data active means activity change below about -50%; inconclusive means between about -30% and that limit;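 further: stimulus is agonist 54-4 at its EC80 concentration; on the % scale 0 is the no-effect control and ±100 the full control effect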
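Calcium fluorescence in TRPML1-DL cells induced overnight with Tet: a 110 s read after compound pin addition, then a 110 s antagonist read after challenge with 54-4 at 4 uM final (EC80).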
IL-2 act: qHTS of IL-2 Activators; IL-2 activation reporter assay, cell-based qHTS; stimulated with anti-CD3/CD4/CD28 beads; in transgenic mouse T cells; activation, % (series mostly up to about 46 µM); actives 0.065% (n = 360,000); AID 652025, 2013; further: 0% is about no effect
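Using fluorescent plate cytometry, EGFP and DsRed are detected in transgenic mouse T cells stimulated 18 h at 37 degrees C with antibody-coated beads after 60 min compound pretreatment.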
PKM2 activator: qHTS Assay for Activators of Human Muscle isoform 2 Pyruvate Kinase | Pyruvate kinase PKM (Homo sapiens), P14618 | purified PKM2, Kinase-Glo ATP luminescence, activation; response scale: 0% is enzyme alone, no compound | Potency, µM (series often up to 57.5 µM), without a hit: at the highest dose activation, most hits filed as activators | actives 0.34% (n = 260,000); active means well fitted activation curve with a large enough effect; inconclusive means small, poorly fitted or top-dose-only effect; inactive means no such curve, though single readings can be large or run the other way; further: potency means the concentration at half of the fitted maximal effect; on the % scale 0 is the no-effect control and ±100 the full control effect; nearly all actives have a fitted effect of over 55% in size
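Kinase-Glo luminescence reports ATP generated from ADP (0.1 mM) and PEP (0.5 mM) by purified hPK-M2 after 1 h at room temperature, pH 7.2 imidazole buffer; intermediate enzyme activity allows detecting inhibitors and activators.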
An asterisk follows results filed as active; u = inconclusive; x = no result given; [ ] = dose if it differs, or a comment. Unless noted, no stated cut-off is given here; in the data, active means activation above about 50%; inconclusive means mostly about 30% to 49%; inactive means weaker than that.

SMILES	TRPML1 ag	BRCA1 expr up	TSG101-PTAP inh	TRPML1 inh	IL-2 act	PKM2 activator
CCCCCCCCCCCCCC(=O)Nc1ccc(/C=C/c2ccnc3ccccc23)cc1	-0.2	1.7%	x	x	x	x
O=C1S/C(=C\C=C\c2ccco2)C(=O)N1c1ccc(O)cc1	0.5	u	0.0%	3.9	3.4	16.0%
COc1ccc(CNC(=O)C2=CCN(S(=O)(=O)c3ccc(C)cc3)CC2)cc1	-0.6	-24.7%	-1.8%	8.2	0.6	14.1µM*
CC(=O)Nc1cnc(-c2ccccc2C(C)=O)cn1	-0.2	4.0%	x	x	0.8	x
CC(=O)c1ccc(NC(=O)c2cc(Cl)sc2Cl)cc1	1.3	3.98µM*	-1.5%	-0.7	0.2	3.2%
CCCCOc1ccc(/C(N)=N/O)cc1	-0.8	11.2µM*	-13.4%	19.0	-0.5	-9.9%
Cc1ccc(CSc2ncnc3c2cnn3-c2ccc(C)cc2)cc1	-0.7	4.47µM*	-0.3%	-4.4	-2.2	-4.6%
Cc1cc(C)cc(NS(=O)(=O)c2ccc(-c3cc(C)no3)cc2)c1	-0.5	x	x	23.6	x	x
N#CC(c1cccc(C(F)(F)F)c1)(c1ncc(C(F)(F)F)cc1Cl)N1CCOCC1 (stereo not given)	56.5*	-24.9%	-4.7%	-6.6	-0.1	-0.7%
COc1ccc(CNC(=O)C(c2ccc(C)o2)N(Cc2cccs2)C(=O)Cc2cccs2)cc1 (stereo not given)	1.6	-39.2%	-0.6%	5.7	-4.1	10µM*
CC1CCc2c(C(=O)NCc3ccccn3)csc2C1 (stereo not given)	-0.7	11.2µM*	-1.2%	31.6	-1.7	-22.3%
COc1ccc(CCN(C)C(=O)C(CCSC)NC(=O)c2ccco2)cc1OC (stereo not given)	0.6	-1.3%	-2.6%	-4.2	-0.4	x
Cc1cc(C(=O)CN2C(=O)C(=O)N(CC(C)C)C2=O)c(C)n1C1CC1	2.5	3.16µM*	-1.9%	-10.6	-0.3	x
CCOc1ccc(OCC)c(Nc2ccc3cc(S(=O)(=O)N4CCCC4)ccc3n2)c1	1.1	x	x	-2.6	x	x
Cc1nc(N)sc1C(=O)Nc1ccccc1	-0.1	34.3%	-8.7%	-4.7	0.0	-24.9%
Cc1cccc(NS(=O)(=O)c2ccc3c(c2)n(C)c(=O)n3C)c1C	-0.2	x	x	30.0	x	x
COC(=O)c1cnc(SCC(=O)c2ccccc2)n1C	-0.1	u	-7.7%	0.3	1.5	x
CN(C)c1ccc(C=O)c(F)c1	-0.8	9.3%	x	x	x	x
O=C(Nc1nnc([C@@H]2C[C@H](O)[C@@H](CO)O2)s1)c1cccc2ccccc12	0.2	8.91µM*	x	x	0.0	x
C[N+]1(CC(=O)c2c3ccccc3cc3ccccc23)CCOCC1	-0.3	3.2%	x	x	x	x
CCOC(=O)c1ccc(N/C=C/C(=O)c2ccccc2)cc1	0.0	12.6µM*	0.6%	15.4	-0.5	-9.8%
O=C(CCSc1ccccc1)Nc1ccc(OCc2ccccc2)cc1	1.4	11.2µM*	-0.6%	3.8	-0.4	0.6%
CC(C)c1nc2ccc(C(=O)NCc3ccc(F)cc3)cc2o1	0.2	x	x	3.9	x	x
Cc1c(F)cccc1NS(=O)(=O)c1ccc2c(c1)c(=O)n(C)c(=O)n2C	0.4	-28.7%	0.1%	0.2	1.3	3.55µM*
CN(Cc1cc(-c2ccccc2)on1)C(=O)c1cc(COc2c(F)cccc2F)on1	x	11.2µM*	-1.9%	x	-1.4	12.8%
SMILES	TRPML1 ag	BRCA1 expr up	TSG101-PTAP inh	TRPML1 inh	IL-2 act	PKM2 activator
Nc1nc2c(nnn2C2CC(O)C(CO)O2)c(=O)[nH]1 (stereo not given)	-0.3	-67.1%	x	x	0.6	x
Cc1cc2nc(-c3ccccc3)cc(=O)n2[nH]1	0.2	10µM*	1.8%	3.5	-5.3	-1.0%
COC(=O)[C@@H](C)NC(=O)c1ccc2oc(CCc3ccccc3)nc2c1	-0.1	11.2µM*	-4.7%	3.7	0.2	0.7%
Nc1c(C(=O)Nc2ccccc2F)sc2nc(Cc3ccccc3)cc(C(F)(F)F)c12	4.7	0.8%	u	-5.5	51.1*	-15.1%
COC(=O)CCCNC(=O)c1ccc2oc(CCCc3ccccc3)nc2c1	0.0	47.7%	-1.4%	7.6	-0.6	-3.3%
O=C(NC1CCCC1)c1cccc(NC(=O)c2ccco2)c1	60.2*	0.7%[1.84 µM]	-1.7%	-21.5	-0.3	1.3%
COc1ccc(CNc2nc(N)nc3nc[nH]c23)cc1	-0.5	2.9%	x	x	x	x
Cc1nc(-c2cc(-c3nc(-c4ccc(C(F)(F)F)cc4)no3)no2)cs1	0.1	-2.2%	1.5%	1.9	-0.4	1.6%
Cc1ccccc1Nc1nc(N)nc(COC(=O)c2ccco2)n1	-0.3	3.98µM*	-2.8%	-8.0	0.8	x
CN(C(=O)c1cc(-c2ccc3c(c2)OCO3)on1)c1ccccc1	1.7	2.82µM*	-1.0%	-6.7	-2.6	1.4%
CCOC(=O)c1ccc(NC(=O)Nc2cccc(C)n2)cc1	0.9	-2.8%	1.4%	-5.1	0.4	14.4%
C/C(=N\NC(=O)c1cc2c(s1)CCC(C)C2)c1ccncc1 (stereo not given)	1.2	55.2%	-6.2%	-5.2	-1.8	0.8%
CCOc1ccc(-c2nn3c(-c4cc(-c5ccccc5)n[nH]4)nnc3s2)cc1	-0.4	16.2%	x	x	x	x
CC[C@@H]1Cc2[nH][nH]c(=O)c2[C@H](CC(C)C)O1	-0.6	16.4%	x	x	0.1	x
Cc1ccc(C)c(N/C=C(\C#N)c2nc3ccccc3o2)c1	0.2	13.1%	-3.2%	0.3	-3.0	x
Fc1ccc(CSc2ccc(-c3cccs3)nn2)cc1	1.3	10µM*	-0.8%	-2.5	5.4	-1.3%
CNc1nc(-c2ccc3c(c2)CCN3C(=O)CC(C)(C)C)c(C)s1	-0.5	11.2µM*	-5.6%	-0.5	0.9	26.0%
CCC1(C)Cc2c(sc3nc(SC)n(Cc4ccccc4)c(=O)c23)CO1 (stereo not given)	-0.3	12.6µM*	-2.5%	-24.0	0.9	-9.2%
O=C(CCn1c(=O)c2cccn2c2cccnc21)NCc1ccc(Cl)cc1	-0.5	x	x	-9.7	x	x
Cc1ccc([C@H]2N[C@]3(CCCN(Cc4ccc(Br)cc4)C3=O)[C@H]3C(=O)N(C)C(=O)[C@@H]23)cc1	-0.3	-18.3%	x	1.6	-3.7	x
CCOc1ccc(C(=O)Nc2cccc(NC(=O)c3ccc(Cl)cc3Cl)c2)cc1	1.8	x	x	-23.0	x	x

Screening results: PubChem BioAssay, National Center for Advancing Translational Sciences (NCATS)
